In all, about 310,000 compounds went through this assay and about 14,000 (4.5%) showed an effect of 50% or more. The effect is printed as a negative number. This is one part of a sample in which strong results are shown more often than they occur.
Each compound was assayed against human ether-à-go-go-related gene (hERG) potassium channel (human, UniProt Q12809) (assay: primary screen, population patch clamp on CHO cells stably expressing hERG; higher = less effect of the substance).
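Further: peak tail current of the secondary pulse compared with the same well before compound.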

Chain of human ether-à-go-go-related gene (hERG) potassium channel (Q12809 whole entry, looked up): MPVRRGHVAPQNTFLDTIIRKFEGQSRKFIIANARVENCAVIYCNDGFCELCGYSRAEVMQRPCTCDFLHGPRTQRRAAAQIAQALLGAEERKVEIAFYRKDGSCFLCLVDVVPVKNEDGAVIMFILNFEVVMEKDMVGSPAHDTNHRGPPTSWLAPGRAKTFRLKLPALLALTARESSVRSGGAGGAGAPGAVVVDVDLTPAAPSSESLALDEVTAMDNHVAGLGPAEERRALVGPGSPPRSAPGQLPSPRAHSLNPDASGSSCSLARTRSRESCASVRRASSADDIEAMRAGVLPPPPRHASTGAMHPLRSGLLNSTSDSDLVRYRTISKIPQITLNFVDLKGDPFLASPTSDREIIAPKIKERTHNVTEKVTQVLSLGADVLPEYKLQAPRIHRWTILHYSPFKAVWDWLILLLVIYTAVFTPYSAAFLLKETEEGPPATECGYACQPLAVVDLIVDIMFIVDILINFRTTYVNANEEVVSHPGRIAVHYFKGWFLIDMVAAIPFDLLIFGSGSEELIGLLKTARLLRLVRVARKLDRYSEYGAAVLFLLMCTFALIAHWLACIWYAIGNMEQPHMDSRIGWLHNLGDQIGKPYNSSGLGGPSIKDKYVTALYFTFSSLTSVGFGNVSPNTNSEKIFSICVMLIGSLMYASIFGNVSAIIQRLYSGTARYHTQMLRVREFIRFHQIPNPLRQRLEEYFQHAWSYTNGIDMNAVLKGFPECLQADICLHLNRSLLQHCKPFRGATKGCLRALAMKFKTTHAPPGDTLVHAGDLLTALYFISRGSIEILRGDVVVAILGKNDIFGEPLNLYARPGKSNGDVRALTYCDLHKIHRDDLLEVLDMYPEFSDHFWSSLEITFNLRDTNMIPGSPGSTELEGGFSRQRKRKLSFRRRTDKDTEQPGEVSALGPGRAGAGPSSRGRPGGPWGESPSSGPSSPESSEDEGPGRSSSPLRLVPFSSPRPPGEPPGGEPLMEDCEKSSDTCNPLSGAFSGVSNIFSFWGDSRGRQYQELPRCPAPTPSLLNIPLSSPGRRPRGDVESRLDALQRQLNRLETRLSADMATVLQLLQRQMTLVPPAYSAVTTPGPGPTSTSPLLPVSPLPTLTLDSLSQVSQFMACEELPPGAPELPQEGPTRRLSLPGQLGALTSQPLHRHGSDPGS

Structure (SMILES) | hERG current change (%, negative = inhibition) at 10uM [%]
Fc1ccc(-c2cc(C(F)(F)F)n3ncnc3n2)cc1 | 26.8
CCOc1cc(CNC2CCCC2)ccc1OCc1ccccc1Cl.Cl | -50.6
COc1ccc(CNC2CCN(Cc3ccccc3)CC2)cc1 | -54.2
CN(C)S(=O)(=O)c1cccc(NC(=O)Cn2cc(C(F)(F)F)cc(Cl)c2=O)c1 | 3.98
Cc1cccc(CN2CCN(c3nc4nonc4nc3NC3CC3)CC2)c1 | -4.44
COc1ccc(C2/C=C\CN(C(=O)Nc3ccc(C(F)(F)F)cc3)CC(=O)N2Cc2ccc(F)cc2)cc1 (stereo not drawn) | 6.55
O=C(CSc1nnc2c(Cl)cc(Cl)cn12)N1CCN(S(=O)(=O)c2ccccc2)CC1 | -19.1
O=C(CCCn1c(SCC(=O)c2ccc(Cl)cc2)nc2ccccc2c1=O)NCc1ccco1 | 3.21
Cc1nc(SCc2c(Cl)cccc2Cl)nc(OC(=O)N(C)C)c1C | -4.32
O=C(Cn1ccc(NC(=O)OCc2ccccc2)nc1=O)NCCCn1ccnc1 | 6.72
COc1cc(OC)c(OC)cc1CN1CCN(C(=O)Cc2ccccc2)CC1.O=C(O)C(=O)O | 5.5
O=C(NCc1ccco1)C1CCCN(S(=O)(=O)c2cccc3cccnc23)C1 (stereo not drawn) | 0.148
Cc1ccc(S(=O)(=O)NCC(=O)OCN2C(=O)c3ccccc3C2=O)cc1 | 5.91
CC12CCC(C(=O)NNC(=O)c3ccc(F)cc3)(OC1=O)C2(C)C (stereo not drawn) | 24.6
Cc1ccc2c(c1)C1CN(C)CCC1N2CC(=O)N(C)c1ccccc1 (stereo not drawn) | 6.34
O=C(c1cccs1)N(Cc1cccc(Cl)c1)C1CCS(=O)(=O)C1 (stereo not drawn) | -52
CC1CN(C2CCN(S(=O)(=O)c3ccc4ccccc4c3)CC2)CC(C)O1 (stereo not drawn) | -22.5
CCN(CC)CCN(Cc1cc2ccc(C)cc2[nH]c1=O)C(=S)Nc1ccccc1C(=O)OC | -64.2
O=C(COc1ccc(F)cc1Cl)Nc1cc(S(=O)(=O)N2CCOCC2)ccc1N1CCCCC1 | 4.24
CCOc1ccc(CCNC(=O)Cn2c(-c3nonc3N)nc3ccccc32)cc1OCC | -3.72
Cc1c(C(=O)Nc2ccncc2)sc2nc(-c3ccc(F)cc3)cn12 | -8.24
C=CCNC(=O)/C(=C\C=C\c1ccccc1)NC(=O)c1ccccc1Cl | -49.7
Nc1ccc(C(=O)Nc2ccccc2C(=O)O)cc1 | 10.2
CCCc1c(O)nc(SCCN(CC)CC)n(C(=O)c2ccccc2)c1=O.Cl | -58
O=S(=O)(Cc1cc(-c2ccc(Cl)cc2)no1)c1ccccc1 | 0.608
O=c1c2ccccc2[nH]c(=S)n1CCCN1CCN(C2CCCCC2)CC1 | -53.9
CSc1ccccc1C(=O)NCCOc1cccc(C)c1 | 17.7

Structure (SMILES) | hERG current change (%, negative = inhibition) at 10uM [%]
CC(=O)NCCn1c(SCc2ccc(C)cc2)nc2ccccc2c1=O | -31.2
COC(=O)c1ccccc1NC(=O)CN1CCC(NC(=O)c2ccccc2C)CC1 | -39.9
COc1cc(CN(C)Cc2cccc3ccccc23)cc([N+](=O)[O-])c1O | 11.9
CN(C)S(=O)(=O)c1ccc(C(=O)OCc2ccc([N+](=O)[O-])cc2)cc1 | 17.6
O=C(CNC1CCCCC1)NN=C(c1ccccc1)c1ccccc1 | -59.8
Cc1cc(OCC(=O)NCc2cccnc2)c2c3c(c(=O)oc2c1)CCCC3 | -40.1
CC1(C)CC(OC(=O)c2ccccc2)CC(C)(C)N1 | 9.14
CCN(CC)S(=O)(=O)c1ccc(N2CCOCC2)c(NC(=O)COc2ccccc2C)c1 | 8.22
CC(C)OC(=O)CCC1(C(=O)O)CCC(=O)NC1 (stereo not drawn) | 7.55
CC(C)(C)OC(=O)N1CCC(CC2CC(c3cccc(Br)c3)=NO2)(C(=O)NCC2CCCCC2)CC1 (stereo not drawn) | 13.7
COC(=O)CN(c1ccc(Cl)cc1C)S(C)(=O)=O | 13.9
CCC(=O)N1N=C(c2ccc(Cl)cc2)CC1c1ccco1 (stereo not drawn) | 0.74
Cc1ccc2cc3cc(C(=O)NC4CC4)oc3nc2c1 | 8.43
O=C(NC(=S)N1CCOCC1)c1ccccc1Cl | 12.7
CCN(c1ccccc1)S(=O)(=O)c1ccc(OC)c(NC(=O)Cn2cnc3c2c(=O)n(C)c(=O)n3C)c1 | -66
Cc1sc2ncnc(N3CCC(C(=O)Nc4ccc(Br)cc4Br)CC3)c2c1C | -7.07
Cc1cccc(N2CCN(C(=O)CCS(=O)(=O)c3ccc4c(c3)oc(=O)n4C)CC2)c1C | -51.2
CCN1/C(=C\C=C2\C(=O)N(C)C(=S)N2C)Sc2ccccc21 | 24
COc1ccccc1N1CCN(CC(O)COc2ccc(C)c(C)c2)CC1.Cl (stereo not drawn) | -55.9
CCC(=O)Nc1nnc(S(=O)(=O)N2CCCC2)s1 | 8.85
Cc1ccc(OCC(=O)N2CCC(Cc3ccccc3)CC2)c([N+](=O)[O-])n1 | -67.7
O=C(C1CCCN(Cc2ccc(Cl)cc2)C1)N1CCCCC1.O=C(O)C(=O)O (stereo not drawn) | -14.9
CC#C[C@@H](CC)c1ccc2ccn(C)c2c1 | -4.51
CCOC(=O)CN1CC23C=CC(O2)C(C(=O)Nc2ccc(C(C)=O)cc2)C3C1=O (stereo not drawn) | 4.98
COc1ccccc1C(=O)NCc1ccco1 | 9.61
Cc1cc2cc(CCNC(=O)CC(C)(C)C)c(=O)[nH]c2cc1C | 7.53
COc1cccc(C(=O)N2CCC(C(=O)NCc3ccco3)CC2)c1 | -14.9
